Measured values as given in PubChem BioAssay (NCATS).
Records with an inconclusive call do not appear. Where a call stands in place of a potency, no number is given. Calls of active or inactive are those of the source. Calls come from the whole dose curve; as a rule, active = well fitted cell-killing curve with a large enough effect; inconclusive = small, poorly fitted or top-dose-only effect, or effect the other way; inactive = flat fitted curve, though single readings scatter.
Potency is the fitted concentration of half-maximal effect.

Test: qHTS of pediatric cancer cell lines to identify multiple opportunities for drug repurposing: Confirmatory screen for Rh18 cells (AID 1347125); note: nearly all actives have a fitted effect of over 55% in size
Conditions: Rh18 rhabdomyosarcoma cells, viability; series mostly up to 45.9 µM
Summary of the method: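 Viability after 48 h compound treatment at 37C, 500-1,000 cells/well, read as ATP luminescence with CellTiter-Glo. Primary screens used 11-point (MIPE, 0.78 nM-46 µM) or 8-point (NPC, 0.59 nM-46 µM) final concentrations; follow-up screens used 11-point dilutions.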
In the case of `CN[C@H]1[C@@H](O)[C@@H]2O[C@@H]3O[C@H](C)CC(=O)[C@]3(O)O[C@@H]2[C@@H](NC)[C@H]1O`, the Potency is reported as “inactive”. For `O=S(=O)(O)CCSSCCS(=O)(=O)O`, the Potency was “inactive”. For `Cc1cnc(Nc2ccc(N3CCN(C)CC3)cc2)nc1Nc1cccc(S(=O)(=O)NC(C)(C)C)c1`, the Potency was 2.93 µM (active). For `C=CC(=O)Nc1ccc2ncnc(Nc3ccc(OCc4cccc(F)c4)c(Cl)c3)c2c1`, the Potency was 16.5 µM (active). With `COc1ccc(C=Cc2cc(OC)c(OC)c(OC)c2)cc1NC(=O)[C@H](N)CO` the Potency was “inactive”. In the case of `C[N+](C)([O-])CCNc1ccc(NCC[N+](C)(C)[O-])c2c1C(=O)c1c(O)ccc(O)c1C2=O`, the Potency is reported as “inactive”. With `CCc1cc(C(C)=NOCc2ccc(C3CCCCC3)c(C(F)(F)F)c2)ccc1CN1CC(C(=O)O)C1` the Potency was “inactive”. For `CCOC(=O)C1=C(C)NC(=S)NC1c1cccc(O)c1` (configuration not stated), the Potency was “inactive”. In the case of `COc1ccc(Nc2cc(-c3cnc(N)nc3)nc(N3CCOCC3)n2)cn1`, the Potency is reported as 11.7 µM (active). With `Cn1c(Nc2ccc(C(F)(F)F)cc2)nc2cc(Oc3ccnc(-c4ncc(C(F)(F)F)[nH]4)c3)ccc21` the Potency was “inactive”. For `CCN(CC)CCNC(=O)c1c(C)[nH]c(C=C2C(=O)Nc3ccc(F)cc32)c1C`, the Potency was 26.9 µM (active). For `CN(C)c1ccc(C(=O)NCCCCCCC(=O)NO)cc1`, the Potency was 1.47 µM (active). For `COc1ccc(C(C)=O)c(O)c1`, the Potency was “inactive”. For `C[C@@]12C(=O)OC(=O)[C@@]1(C)C1CCC2O1`, the Potency was 2.93 µM (active). For `CC(C)C[C@H](NC(=O)[C@@H](NC(=O)c1cccc(-c2ccccc2)n1)[C@@H](C)O)B(O)O`, the Potency was 0.0827 µM (active). For `CCCCC(=O)O[C@]1(C(=O)CO)[C@@H](C)C[C@H]2[C@@H]3CCC4=CC(=O)C=C[C@]4(C)[C@@]3(F)[C@@H](O)C[C@@]21C`, the Potency was “inactive”. For `COc1ccc(C[C@@H](C)[C@@H](C)Cc2ccc(OC)c(OC)c2)cc1OC`, the Potency was “inactive”. In the case of `CCC(C=C[C@@H]1OC(=O)C=C[C@H]1C)=C[C@H](C)CC=CC(C)=C[C@@H](C)C(=O)[C@@H](C)[C@H](O)[C@@H](C)CC(C)=CC(=O)O`, the Potency is reported as 0.0091 µM (active). In the case of `COc1cccc2c1C(=O)c1c(O)c3c(c(O)c1C2=O)C[C@@](O)(C(=O)CO)C[C@H]3O[C@H]1C[C@H](N)[C@H](O)[C@H](C)O1`, the Potency is reported as 1.47 µM (active). In the case of `COc1cccc2c1C(=O)c1c(O)c3c(c(O)c1C2=O)C[C@@](O)(C(=O)CO)C[C@@H]3O[C@H]1C[C@H](N)[C@@H](O)[C@H](C)O1`, the Potency is reported as 0.585 µM (active). With `CC(C)C[C@H](NC(=O)CNC(=O)c1cc(Cl)ccc1Cl)B1OC(=O)CC(CC(=O)O)(C(=O)O)O1` (some centres not stated) the Potency was 0.369 µM (active). In the case of `Cc1[nH]c(C=C2C(=O)Nc3ccccc32)c(C)c1CCC(=O)O`, the Potency is reported as “inactive”.
